# Shown is part of a subset that was picked to be rich in hits.
# Pf Dd2 growth – qHTS Primary assay for Inhibitors of Plasmodium falciparum Dd2 growth in vitro; P. falciparum Dd2 growth, SYBR Green, 72 h; Potency, µM (highest dose often 28.9 µM), actives largely listed as inhibitors; 120,000 tested, 4.3% active; active means well fitted inhibition curve with a large enough effect; further: nearly all actives have a fitted effect of over 65% in size
#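 Infected erythrocytes (Dd2, 0.3% parasitemia, 2.5% hematocrit final) are added to compound in RPMI-1640/Albumax II medium, grown 72 h at 37C in low oxygen, then lysed with saponin/Triton-X containing SYBR Green and read by fluorescence.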
# Numbers stand for hits; . = inactive; [ ] = remark or other dose.
SMILES,Pf Dd2 growth
Clc1ccccc1C1(c2ccnc(-c3ccccc3)n2)CCNCC1,10µM
CC(=O)NC1(C)CCN(Cc2ccc(-c3ccc([S+](C)(=O)[O-])cc3)cc2)C1 (stereo not given),.
Cc1ccccc1C(=O)N1CCC(C(=O)Nc2ccc(F)cc2F)CC1,.
CCc1ccc(NC(=O)c2cc(S(=O)(=O)N3CCCCC3)c[nH]2)cc1,.
O=C(N1CCN([S+](=O)([O-])Cc2ccccc2)CC1)N1CC2CC(C1)[C@H]1CCCC(=O)N1C2 (stereo not given in full),.
CN1[C@@H](CCC(=O)NCc2ccco2)CNC(=O)[C@@H]2[C@H]1CCN2Cc1ccc(C(=O)O)cc1,.
O=C(Nc1ccccc1)N1C[C@@H](F)[C@@H](OCc2nc3ccccc3o2)C1,.
Cc1ccncc1-c1c(C)nn2c1N(Cc1ccc(C(=O)O)cc1)CCC2,.
CC(C)CCN1C[C@@H]2C(=O)N(CCc3ccccc3)C(=O)[C@@H]2C1,8.91µM
Cc1ccc(-c2csc(-c3c(N)c(C(=O)c4ccc5c(c4)OCO5)n4ccccc34)n2)cc1C,.
CN(C)C(=O)c1ccc(-c2ncc3c(n2)OCCN(Cc2ccc(F)cc2F)C3=O)cc1,.
CC(C)c1ccc(NC(=O)C2CCN(C(=O)c3ncn4c3COC(c3ccc(F)cc3)C4)CC2)cc1 (stereo not given),.
COc1ccc(C(=O)N2CCC3(Cc4ccccc4NC3=O)C2)cc1 (stereo not given),.
CCC(=O)C1=C(c2cccc([N+](=O)[O-])c2)N(C(=O)CC)n2c(nnc2-c2ccccc2)S1,1.1µM
COc1ccc2nc3n(c2c1)[C@@H](CNCc1ccccc1)COC3,7.1µM
CC(=O)NC[C@@H]1C=C(C)[C@H](CC(=O)O)C[C@H]1C(C)C,.
CCOc1ccccc1NC(=O)c1c(NCc2ccc(OC)c(OC)c2OC)sc2c1CCC(C)C2 (stereo not given),.
C#CCN(C)C(=O)[C@@H]1CCCN1C1(C(=O)NC)CCCCC1,.
Cc1cnc(CCNC(=O)COc2ccccc2)n1C1CCC1,3.16µM
CC(=O)N1CCN(Cc2nc3c(n2Cc2ccccc2)C(=O)N(Cc2cccc(Cl)c2)CCN3)CC1,.
CCc1ccc(NS(=O)(=O)c2ccc3[nH]cc(C(=O)NCCc4ccccc4)c(=O)c3c2)cc1,.
CC1CCC2(CC1)NC(=O)N(CC(=O)NC(C)c1ccccc1)C2=O (stereo not given),.
Cc1cccc(CN2CCC(CNc3ncnc4onc(-c5ccc(Cl)cc5)c34)CC2)c1,.
O=C(Nc1sc2c(c1C(=O)Nc1ccccc1)CCC2)c1ccc(Br)cc1,.
CN1CCN(C(=O)Cc2c[nH]c3ncc(-c4cccc(OC(F)(F)F)c4)cc23)CC1,.
SMILES,Pf Dd2 growth
O=C1c2c(nc(COc3cccc(Cl)c3)n2Cc2ccccc2)NCCN1CC1CC1,.
Cc1nc(-c2ccc(F)cc2)n(CC(=O)Nc2ccc(C(C)C)cc2)c(=O)c1CCO,7.08µM
O=C(NCc1ccc2c(c1)CCN2C(=O)c1ccc(F)cc1)c1ccc(Br)o1,11µM
CCN(CC)CCNC(=O)c1nn(-c2ccc(OC)c(Cl)c2)c(=O)c2c1c1ccccc1n2C,.
Cc1[nH]cnc1CN1CCN(C2CCCC2)CC(C(=O)O)C1 (stereo not given),.
O=C1NCc2ccccc2CC12CCCN(Cc1ccncc1)C2 (stereo not given),.
Cc1cccc(S(=O)(=O)N2C[C@@H](F)C[C@H]2C(=O)N2CCc3ccccc3C2)c1,.
CNC(=O)c1ccc2c(c1)OCCN(c1cccc(OC(F)(F)F)c1)C2,11µM
COc1cc(Cl)c(C)cc1NC(=O)C1CCCN(c2ncnc3onc(-c4ccc(F)cc4)c23)C1 (stereo not given),11.2µM
COc1ccc(Nc2n[nH]c(C(O)c3cccc(C(F)(F)F)c3)n2)cn1 (stereo not given),.
Cc1ccc(NC(=O)c2ccc3c(c2)N(S(C)(=O)=O)CC3)c(C)c1,.
Cc1c(-c2ccc(Br)cc2)c(=O)oc2ccc(OC(=O)N3CCOCC3)cc12,.
COCC1CN(C)CC12CCN(Cc1ccc(F)cc1F)CC2 (stereo not given),.
COc1cc(=O)n2c(c1C(=O)Nc1ccc(C)cc1)CCCC2,.
Cc1ccc(C)c(C(=O)NCCn2ccn3nc(-c4cc(C)ccc4C)cc3c2=O)c1,.
CCc1cccc(CC)c1NC(=O)c1ccc2c(c1)CCN2S(=O)(=O)c1ccccc1,.
NC(=O)CNC(=O)c1cc2c(s1)CCN(C(=O)c1ccc(Cl)cc1)C2,.
Cc1noc(C)c1S(=O)(=O)N1CCC2(CC1)C(=O)NN=C2C1CC1,.
COc1ccc(CN2C(=O)CO[C@H](c3ccc(NC(=O)Cc4ccccc4)cc3)[C@H]2CO)cc1,.
CCC(=O)N1Cc2ccccc2OC2(CCN(C)CC2)C1,.
CCCN(CC1CCOC1)C(=O)Nc1cccc(SC)c1 (stereo not given),.[5.79 µM]
CS(=O)(=O)N1CCCN(C(=O)CCc2c[nH]c3ccccc23)CCNC(=O)CC1c1ccccc1 (stereo not given),.
COCC(=O)NC1CCC12CCN(C(=O)Nc1ccccc1F)CC2 (stereo not given),.
CN(C)c1ccc(C(CNC(=O)COc2ccccc2)N2CCOCC2)cc1 (stereo not given),.
COc1cc(CN2CCC(C)(NC(C)=O)CC2)cc(-c2ccccc2)c1,.
SMILES,Pf Dd2 growth
CS(=O)(=O)c1ccc(CN2CCOC[C@H]2c2ncc(-c3cccc(Cl)c3)[nH]2)cc1,.
Cc1cnn(CCC(=O)N[C@@H]2CN(Cc3ccccc3)C[C@H]2CO)c1,.
Cc1ccc(CN2CCC3(CCNCC3)C2)c(Cl)c1Cl,13µM
Cc1ccc(C)c(CCNC(=O)[C@H]2CNC[C@H](C(=O)N3CCOCC3)C2)c1,.
O=C(NC1CC1)c1ccccc1OC1CN(Cc2ccc(F)cc2F)C1,.
CCOc1ccc(/C=C/C(=O)Nc2ccc3nc(N(CC)CC)cc(C)c3c2)cc1OC,1µM
CCCC(=O)NCCc1nc2ccccc2n1Cc1c(F)cccc1Cl,.
CCc1ccc(NC(=O)CSC2=Nc3ccccc3C3=NC(CC(=O)NC4CCCCC4)C(=O)N23)cc1 (stereo not given),.
Cc1ccc(CN2COc3ccc4c(-c5ccccc5)cc(=O)oc4c3C2)cc1,0.71µM
COCCNC(=O)[C@@H]1C[C@@H](O)CN1C1CCN(C(=O)C(C)C)CC1,.
Cc1ccccc1C(=O)N1CCCC(c2nn(-c3ccc(F)cc3)c(=O)[nH]2)C1 (stereo not given),.
O=C(c1cc(C2CC2)nc2onc(C3CCCNC3)c12)N1CCOCC1 (stereo not given),.
CN1C(=O)C2(CCN(Cc3cncs3)C2)c2ccccc21 (stereo not given),.
O=C(CCn1c(=O)c2cccn2c2cccnc21)N1CCN(c2cccc(C(F)(F)F)c2)CC1,.
O=C(Nc1ccc(F)c(F)c1)c1cc2n(n1)CC(c1ccc(Br)cc1)OC2 (stereo not given),.
Cn1cc(S(=O)(=O)c2ccccc2)c(=O)c2cc(F)c(N3CCN(c4ccccc4)CC3)cc21,7.08µM
O=c1cc(-c2cccnc2)oc2c(NCc3ccc(F)cc3)nccc12,11µM
Cc1ccc(C(=O)N2CCC(C(NC(=O)CC(C)C)C(=O)N3CCCCC3)CC2)cc1 (stereo not given),.

# Source: PubChem (National Center for Advancing Translational Sciences (NCATS))
